DRD3 agonist = qHTS of D3 Dopamine Receptor Agonist: qHTS; D(3) dopamine receptor (Homo sapiens), P35462; D3R DiscoveRx beta-arrestin cells, luminescence, 90 min; max activation, %; 410,000 compounds, 0.58% hits; in the data active means max activation above about 30%; further: 0% is about no effect
Target sequence (P35462 whole entry, looked up): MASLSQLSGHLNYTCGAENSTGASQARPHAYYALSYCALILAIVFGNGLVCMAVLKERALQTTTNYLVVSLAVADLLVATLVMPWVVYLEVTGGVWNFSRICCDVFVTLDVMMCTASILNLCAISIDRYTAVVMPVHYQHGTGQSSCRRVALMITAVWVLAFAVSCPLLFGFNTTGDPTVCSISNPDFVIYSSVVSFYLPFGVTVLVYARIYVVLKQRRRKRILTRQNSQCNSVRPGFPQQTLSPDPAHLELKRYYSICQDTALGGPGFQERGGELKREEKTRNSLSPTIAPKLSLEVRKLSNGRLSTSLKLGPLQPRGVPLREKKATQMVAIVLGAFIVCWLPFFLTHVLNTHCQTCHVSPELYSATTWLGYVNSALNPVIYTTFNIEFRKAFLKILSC
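Agonist mode: compounds and dopamine controls were applied to plated cells for 90 min at 37 degrees C after an overnight attachment at 1500 cells/well. Luminescent read-out followed 30 - 60 minutes at room temperature with DiscoveRx detection reagent.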
KB-V1 MDR tox = qHTS assay for MDR1-selective chemotherapeutics: Primary screen using the drug-selected MDR subline cells KB-V1; KB-V1 MDR cells viability, CellTiter-Glo, 72 h; Potency, µM (series often up to 46.1 µM), hits mostly cytotoxic; 400,000 compounds, 3.4% hits; further: potency means the concentration at half of the fitted maximal effect; on the % scale 0 is the no-effect control and ±100 the full control effect; nearly all actives have a fitted effect of over 60% in size
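KB-V1 cells (P-gp-expressing MDR subline of KB-3-1) in phenol-red-free DMEM with 10% FBS were exposed to library compounds over a concentration series for 72 h at 37 degrees C. Viability read by CellTiter-Glo luminescence; concentration-effect curves fitted after normalization.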
SW480 rereplic = A quantitative high throughput screen for small molecules that induce DNA re-replication in SW480 colon adenocarcinoma cells. SW480 DNA re-replication, Hoechst DNA content imaging, 48 h. 340,000 compounds, 1.8% hits. Potency, µM (series often up to 46.1 µM), for the others: at the top dose re-replication activation, hits mostly activators; further: potency means the concentration at half of the fitted maximal effect; % of control where 0% means no effect; nearly all actives have a fitted effect of over 55% in size
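First, 250 cells per well were seeded. Next, compound or vehicle (23 nL) was pinned in, plates sat 48 hr at 37 C. Finally Hoechst was added for 40 min before fluorescence scanning.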
D3 antag = qHTS of D3 Dopamine Receptor Antagonist: qHTS; D(3) dopamine receptor (Homo sapiens), P35462; D3R cells, DiscoveRx beta-arrestin luminescence, antagonist mode; stronger effect = lower value; max response, negative = inhibition, %; 360,000 compounds, 2.5% hits; AID 652054, 2013; in the data active means max response below about -50%; inconclusive means no clear call, values can overlap the other calls; further: on the % scale 0 is the no-effect control and ±100 the full control effect
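Cells expressing the human receptor were seeded at 1500 cells/well, incubated overnight at 37 degrees C in 5% CO2, then exposed to library compounds with dopamine controls for 90 minutes at 37 degrees C before luminescent detection.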
MCF10A rereplic = A quantitative high throughput screen for small molecules that induce DNA re-replication in MCF 10a normal breast cells; MCF 10A DNA re-replication, Hoechst nuclear intensity, 48 h; Potency, µM (highest dose often 46.1 µM), inactives show at the top dose activity, positive = re-replication, most hits filed as activators; 350,000 compounds, 2.9% hits; further: potency means the concentration at half of the fitted maximal effect; % of control where 0% means no effect; nearly all actives have a fitted effect of over 50% in size
KB-3-1 tox = qHTS assay for MDR1-selective chemotherapeutics: Primary screen using the parental adenocarcinoma cell KB-3-1. AID 1347075, 2019. Potency, µM (series often up to 46.1 µM), most hits filed as cytotoxic. KB-3-1 viability, CellTiter-Glo ATP luminescence, 72 h. 400,000 compounds, 1.4% hits; further: potency means the concentration at half of the fitted maximal effect; on the % scale 0 is the no-effect control and ±100 the full control effect; nearly all actives have a fitted effect of over 60% in size
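Viability of parental KB-3-1 cells, measured by CellTiter-Glo luminescence, followed a 72 h incubation at 37 °C with pinned compounds in phenol-red-free DMEM containing 10% FBS.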
* hit, by the source's call. Sampled rows, rich in hits. Any-hit rate of the full collection: about 8.9%. Unless noted, the call rests on the fitted dose curve; in most records, active means well fitted curve in the direction sought with a large enough effect; inconclusive means small, poorly fitted or top-dose-only effect, or another doubt; inactive means no such curve, though single readings can be large; an effect the other way counts as inactive or inconclusive.

Screening Cc1cc(OCC(O)CN2CCN(c3cccc(Cl)c3)CC2)ccc1Cl (configuration not stated) returned DRD3 agonist -6, KB-V1 MDR tox inactive and KB-3-1 tox inactive.
`O=C(NCCO)c1cccc(Nc2nc(-c3ccccc3)c3cc(Cl)ccc3n2)c1` gave DRD3 agonist 7, KB-V1 MDR tox 16µM*, SW480 rereplic 16µM*, D3 antag 24, MCF10A rereplic inconclusive and KB-3-1 tox inactive.
Screening Cc1cccc(C(=O)NCC(=O)NCC(c2cccs2)N2CCOCC2)c1 (configuration not stated) returned DRD3 agonist 3, KB-V1 MDR tox inactive, SW480 rereplic -5%, D3 antag -3, MCF10A rereplic 0% and KB-3-1 tox inactive.
For Cc1ccc(C(=O)N(C)CC(=O)Nc2ccc(N3CCOCC3)cc2)s1 the results were DRD3 agonist -4, KB-V1 MDR tox inactive, SW480 rereplic -41%, D3 antag -7, MCF10A rereplic inconclusive and KB-3-1 tox inactive.
CC(=O)Nc1ccc(NC(=O)C2(c3cccs3)CCOCC2)cc1 was read as DRD3 agonist 3, KB-V1 MDR tox inactive and KB-3-1 tox inactive.
For CS(=O)(=O)Nc1cccc2cccnc12 the results were DRD3 agonist -17, KB-V1 MDR tox inactive, SW480 rereplic inconclusive, D3 antag -57*, MCF10A rereplic 1% and KB-3-1 tox inconclusive.
Screening COc1ccccc1N=c1oc2cc(O)ccc2cc1C(N)=O returned DRD3 agonist -10, KB-V1 MDR tox inconclusive, SW480 rereplic 11µM*, D3 antag -54*, MCF10A rereplic 18µM* and KB-3-1 tox inconclusive.
CC1=CSC2=NC(=O)/C(=C\c3cccn3-c3ccccc3)C(=N)N12 was read as DRD3 agonist 1, KB-V1 MDR tox inconclusive, SW480 rereplic 22%, D3 antag 10, MCF10A rereplic 2% and KB-3-1 tox inactive.
CCOc1cc(Br)c(CC(=O)NC2CCCCCC2)cc1OCC was read as DRD3 agonist 8, KB-V1 MDR tox 10µM*, SW480 rereplic 2%, D3 antag 3, MCF10A rereplic inconclusive and KB-3-1 tox inactive.
`Oc1ccccc1CN(Cc1ccco1)CC(O)COCc1ccc(Cl)cc1` (configuration not stated) gave DRD3 agonist -9, KB-V1 MDR tox inconclusive, SW480 rereplic 18%, D3 antag inconclusive, MCF10A rereplic inconclusive and KB-3-1 tox inactive.
`CCOc1ccccc1Oc1ncnc2c1oc1ccccc12` gave DRD3 agonist 6, KB-V1 MDR tox inactive and KB-3-1 tox inactive.
Screening O=C(CC1Sc2ccccc2NC1=O)NNc1cc(Cl)ccc1Cl (configuration not stated) returned DRD3 agonist 36*, KB-V1 MDR tox inactive, SW480 rereplic 18%, D3 antag 47, MCF10A rereplic inconclusive and KB-3-1 tox inactive.
For Cc1cc(C)nc(-n2nc(C)c(Sc3ccc(F)cc3)c2N)n1 the results were DRD3 agonist 2, KB-V1 MDR tox inconclusive, SW480 rereplic 18µM*, D3 antag 6, MCF10A rereplic 3.3µM* and KB-3-1 tox inactive.
Screening O=C(CSC1=Nc2ccccc2C2=NC(c3ccccc3)C(=O)N12)NC1CCCCC1 (configuration not stated) returned DRD3 agonist -4, KB-V1 MDR tox inactive, SW480 rereplic -1%, D3 antag -26, MCF10A rereplic inconclusive and KB-3-1 tox inactive.
Screening CCCCn1c(SCC(=O)Nc2ccccc2C(F)(F)F)nc2ccsc2c1=O returned DRD3 agonist 28, KB-V1 MDR tox 2.6µM*, SW480 rereplic 1%, D3 antag 33, MCF10A rereplic 10% and KB-3-1 tox inactive.
Screening CCCC(O)c1nc2ccccc2n1CCCOc1ccc(Cl)cc1 (configuration not stated) returned DRD3 agonist -1, KB-V1 MDR tox inactive and KB-3-1 tox inactive.
COc1ccc(NC(=O)N(C)[C@H]2C[C@H]3c4[nH]c5ccc(-c6ccc7c(c6)OCO7)cc5c4CCN3C[C@H]2[C@H](C)O)cc1 was read as DRD3 agonist -7, KB-V1 MDR tox inactive, D3 antag -12 and KB-3-1 tox inconclusive.
COc1ccc(-c2cc(C(=O)Nc3cc(S(=O)(=O)N4CCOCC4)ccc3N3CCOCC3)c3ccccc3n2)cc1 was read as DRD3 agonist -5, KB-V1 MDR tox inactive, SW480 rereplic -46%, D3 antag 37, MCF10A rereplic 2.3µM* and KB-3-1 tox inactive.
Screening CCN(CC)c1ccc(C(=C2C=CC(=[N+](CC)CC)C=C2)c2ccc(S(=O)(=O)O)cc2S(=O)(=O)[O-])cc1 returned DRD3 agonist -15, KB-V1 MDR tox inconclusive, SW480 rereplic -4%, D3 antag -8, MCF10A rereplic -4% and KB-3-1 tox 12µM*.
Screening CCCCn1c(SCC(=O)NCc2ccccc2)nc2ccc(N3CCOCC3)cc2c1=O returned DRD3 agonist 34*, KB-V1 MDR tox inconclusive, SW480 rereplic 2%, D3 antag 35, MCF10A rereplic 21% and KB-3-1 tox inactive.
`COc1ccc(NS(=O)(=O)c2ccc3c(c2)CCCN3C(=O)C2CCC2)cc1OC` gave DRD3 agonist -12, KB-V1 MDR tox inconclusive and KB-3-1 tox 2.6µM*.
For COc1ccc(-c2nnn(CC(=O)N(CC(=O)NC3CCCC3)Cc3ccco3)n2)cc1OC the results were DRD3 agonist 1, KB-V1 MDR tox inactive, SW480 rereplic -6%, D3 antag -2, MCF10A rereplic -2% and KB-3-1 tox inactive.
`Cc1ccc(C)c(S(=O)(=O)N2CCCC2CNC(=O)C(=O)NCc2ccccc2)c1` (configuration not stated) gave DRD3 agonist 4, KB-V1 MDR tox 8.2µM*, SW480 rereplic 3%, D3 antag -16, MCF10A rereplic -5% and KB-3-1 tox inactive.
For CC(C)(C)C1CCc2c(sc(NC(=O)c3ccccc3F)c2C(=O)NCc2ccco2)C1 (configuration not stated) the results were DRD3 agonist 2, KB-V1 MDR tox inactive and KB-3-1 tox inactive.
Screening COc1ccc(C)cc1NC(c1nnc(-c2ccccc2)o1)c1ccc(F)cc1Cl (configuration not stated) returned DRD3 agonist 0, KB-V1 MDR tox inactive and KB-3-1 tox inactive.
COC(=O)c1ccc(NC(=O)c2cccc(C)c2)cc1 was read as DRD3 agonist -2, KB-V1 MDR tox inactive, SW480 rereplic 3%, D3 antag -52*, MCF10A rereplic inconclusive and KB-3-1 tox inactive.

Screens: PubChem, National Center for Advancing Translational Sciences (NCATS)
